According to PubChem BioAssay (NCATS):
Records with an inconclusive call do not appear. Active and inactive are the calls of the source. Calls come from the whole dose curve; as a rule, active = well fitted curve in the direction sought with a large enough effect; inconclusive = small, poorly fitted or top-dose-only effect, or another doubt; inactive = no such curve, though single readings can be large; an effect the other way counts as inactive or inconclusive.

How the values were obtained:
[1] = Quantitative High-Throughput drug screen in 47 multiple myeloma cell lines against the NCATS MIPE library collection: INA6_PLB cell viability assay (AID 1918965; note: nearly all actives have a fitted effect of over 55% in size)
Procedure, shortened: (§1)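 Steps: seed 500 cells per well; pin-transfer MIPE 4.0 library; incubate 48 h at 37C, 5% CO2, humidified; add CellTiter-Glo, 5 min room temperature; read luminescence.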

[2] = Quantitative High-Throughput drug screen in 47 multiple myeloma cell lines against the NCATS MIPE library collection: Karpas25_ECACC cell viability assay (AID 1918968; note: nearly all actives have a fitted effect of over 35% in size)
Procedure, shortened: (§2)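 Inhibition of cell viability is measured here. Each line was plated at 500 cells per well, treated with MIPE 4.0 drugs, kept 48 hours at 37C, then assayed for ATP content by CellTiter-Glo luminescence.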

[3] = Quantitative High-Throughput drug screen in 47 multiple myeloma cell lines against the NCATS MIPE library collection: KMS12BM_JCRB cell viability assay (AID 1918971); note: nearly all actives have a fitted effect of over 35% in size
Procedure, shortened: (§3)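 qHTS of the MIPE 4.0 collection: 500 myeloma cells/well, 48 h drug exposure at 37C in 5% CO2, then CellTiter-Glo for 5 min at room temperature before luminescence reading.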

[4] = Quantitative High-Throughput drug screen in 47 multiple myeloma cell lines against the NCATS MIPE library collection: KMS12PE_JCRB cell viability assay (AID 1918972); note: nearly all actives have a fitted effect of over 30% in size
Procedure, shortened: as §1

[5] = Quantitative High-Throughput drug screen in 47 multiple myeloma cell lines against the NCATS MIPE library collection: KMS20_JCRB cell viability assay (AID 1918973); note: nearly all actives have a fitted effect of over 45% in size
Procedure, shortened: as §2

[6] = Quantitative High-Throughput drug screen in 47 multiple myeloma cell lines against the NCATS MIPE library collection: KMS26_JCRB cell viability assay (AID 1918975); note: nearly all actives have a fitted effect of over 45% in size
Procedure, shortened: as §3

[7] = Quantitative High-Throughput drug screen in 47 multiple myeloma cell lines against the NCATS MIPE library collection: NCIH929_DSMZ cell viability assay (AID 1918978); note: nearly all actives have a fitted effect of over 35% in size
Procedure, shortened: (§4)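 Inhibition of viability over 48 h was scored by ATP content (CellTiter-Glo) in 500-cell wells. Zero and full viability were defined by media-only and DMSO-only wells.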

[8] = Quantitative High-Throughput drug screen in 47 multiple myeloma cell lines against the NCATS MIPE library collection: OCIMY1_PLB cell viability assay (AID 1918979); note: nearly all actives have a fitted effect of over 35% in size
Procedure, shortened: as §4

[9] = Quantitative High-Throughput drug screen in 47 multiple myeloma cell lines against the NCATS MIPE library collection: MM1R_ATCC cell viability assay (AID 1918981); note: nearly all actives have a fitted effect of over 35% in size
Procedure, shortened: as §4

[10] = Quantitative High-Throughput drug screen in 47 multiple myeloma cell lines against the NCATS MIPE library collection: KMS28PE_JCRB cell viability assay (AID 1918983); note: nearly all actives have a fitted effect of over 35% in size
Procedure, shortened: as §4

[11] = Quantitative High-Throughput drug screen in 47 multiple myeloma cell lines against the NCATS MIPE library collection: KMS27_JCRB cell viability assay (AID 1918970); conditions: KMS27 myeloma cells, CellTiter-Glo ATP viability, 48 h; viability (% of DMSO): at 45.8 µM (top of the series); note: nearly all actives have a fitted effect of over 30% in size
Procedure, shortened: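 CellTiter-Glo luminescence after 48 h drug exposure at 37 °C; 500 cells/well, 1536-well format, pin-tool compound addition; DMSO = 100%, media-only = 0% viability.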

[12] = Quantitative High-Throughput drug screen in 47 multiple myeloma cell lines against the NCATS MIPE library collection: MMM1_PLB cell viability assay (AID 1918976); note: nearly all actives have a fitted effect of over 35% in size
Procedure, shortened: as §4

[13] = Quantitative High-Throughput drug screen in 47 multiple myeloma cell lines against the NCATS MIPE library collection: MM1S_ATCC cell viability assay (AID 1918980); note: nearly all actives have a fitted effect of over 45% in size
Procedure, shortened: as §4

[14] = Quantitative High-Throughput drug screen in 47 multiple myeloma cell lines against the NCATS MIPE library collection: LP1_DSMZ cell viability assay (AID 1918982); note: nearly all actives have a fitted effect of over 35% in size
Procedure, shortened: as §4

[15] = Quantitative High-Throughput drug screen in 47 multiple myeloma cell lines against the NCATS MIPE library collection: L363_DSMZ cell viability assay (AID 1918984); conditions: L363 myeloma viability, CellTiter-Glo ATP luminescence, 48 h; viability (% of control): at 45.8 µM (top of the series); note: nearly all actives have a fitted effect of over 40% in size
Procedure, shortened: as §4

[16] = Quantitative High-Throughput drug screen in 47 multiple myeloma cell lines against the NCATS MIPE library collection: MOLP8_DSMZ cell viability assay (AID 1918977); note: nearly all actives have a fitted effect of over 45% in size
Procedure, shortened: as §4

[17] = Quantitative High-Throughput drug screen in 47 multiple myeloma cell lines against the NCATS MIPE library collection: KMS34_JCRB cell viability assay (AID 1918985); note: nearly all actives have a fitted effect of over 40% in size
Procedure, shortened: as §4

[18] = Quantitative High-Throughput drug screen in 47 multiple myeloma cell lines against the NCATS MIPE library collection: H1112_PLB cell viability assay (AID 1918967; note: nearly all actives have a fitted effect of over 30% in size)
Procedure, shortened: as §2

[19] = Quantitative High-Throughput drug screen in 47 multiple myeloma cell lines against the NCATS MIPE library collection: JJN3_DSMZ cell viability assay (AID 1918966; note: nearly all actives have a fitted effect of over 50% in size)
Procedure, shortened: as §2

[20] = Quantitative High-Throughput drug screen in 47 multiple myeloma cell lines against the NCATS MIPE library collection: KMS21BM_JCRB cell viability assay (AID 1918974); conditions: ATP luminescence, 48 h; viability: at 45.8 µM (top of the series)
Procedure, shortened: as §2
Potency is the fitted concentration of half-maximal effect.

| Compound | Potency [1] | Potency [2] | Potency [3] | Potency [4] | Potency [5] | Potency [6] | Potency [7] | Potency [8] | Potency [9] | Potency [10] | Potency [11] | Potency [12] | Potency [13] | Potency [14] | Potency [15] | Potency [16] | Potency [17] | Potency [18] | Potency [19] | Potency [20] |
| --- | --- | --- | --- | --- | --- | --- | --- | --- | --- | --- | --- | --- | --- | --- | --- | --- | --- | --- | --- | --- |
| Cc1nn(Cc2ccccc2Cl)c(C)c1CN(C)CC(O)COc1ccc(Cl)cc1 (stereo unspecified) | 20.9 µM (active) | 20.9 µM (active) | 23.5 µM (active) | 5.9 µM (active) | 11.8 µM (active) | 20.9 µM (active) | 23.5 µM (active) | 18.7 µM (active) | 20.9 µM (active) | 4.69 µM (active) | – | – | – | – | – | – | – | – | – | – |
| C[C@H](CCC(=O)O)[C@H]1CC[C@H]2[C@H]3[C@@H](CC[C@]12C)[C@@]1(C)CC[C@@H](O)C[C@H]1C[C@@H]3O | inactive | – | inactive | – | inactive | inactive | inactive | inactive | inactive | inactive | 20.9 µM (active) | 1.66 µM (active) | inactive | 16.6 µM (active) | inactive | – | – | – | – | – |
| CN1CCN(c2ncc(-c3cc(Cl)cc(Cl)c3Cl)c(N)n2)CC1 | 13.2 µM (active) | – | inactive | – | – | inactive | 23.5 µM (active) | inactive | inactive | – | – | – | – | inactive | 18.7 µM (active) | inactive | inactive | – | – | – |
| O=C(Nc1cccc2c(=O)cc(-c3nn[nH]n3)oc12)c1ccc(OCCCCc2ccccc2)cc1 | 18.7 µM (active) | 18.7 µM (active) | – | – | – | – | – | – | 26.4 µM (active) | – | – | – | 23.5 µM (active) | – | – | inactive | – | – | – | – |
| COc1cc2ncnc(Nc3cc(Br)c(O)c(Br)c3)c2cc1OC | 0.148 µM (active) | – | 0.0019 µM (active) | – | 0.0023 µM (active) | inactive | – | – | 0.0418 µM (active) | 1.48 µM (active) | – | – | – | – | – | inactive | 6.62 µM (active) | 0.0418 µM (active) | – | – |
| CNc1nc(-c2ccc3c(N)n[nH]c3c2)cc(N2C[C@@H](C(=O)NC3CCCCC3)CC[C@@H]2C)n1 | 2.09 µM (active) | 2.09 µM (active) | – | – | – | – | 1.18 µM (active) | 18.7 µM (active) | 18.7 µM (active) | – | – | – | – | 2.64 µM (active) | – | – | 20.9 µM (active) | – | – | – |
| Cc1ccc2c(=O)c3cccc(CC(=O)O)c3oc2c1C | 23.5 µM (active) | – | – | inactive | 33.2 µM (active) | 20.9 µM (active) | – | inactive | 18.7 µM (active) | inactive | – | inactive | 14.8 µM (active) | inactive | – | – | – | 26.4 µM (active) | – | – |
| C=CCc1cccc(C=NNC(=O)CN2CCN(Cc3ccccc3)CC2)c1O | 14.8 µM (active) | 18.7 µM (active) | – | 4.18 µM (active) | – | – | – | 8.33 µM (active) | 10.5 µM (active) | 20.9 µM (active) | 5.26 µM (active) | 16.6 µM (active) | 9.35 µM (active) | – | 6.62 µM (active) | 6.62 µM (active) | 4.69 µM (active) | – | – | – |
| CC(O)=C(C#N)C(=O)Nc1ccc(C(F)(F)F)cc1 | 26.4 µM (active) | 26.4 µM (active) | 14.8 µM (active) | – | – | 18.7 µM (active) | – | inactive | 16.6 µM (active) | 16.6 µM (active) | – | 3.72 µM (active) | 16.6 µM (active) | – | inactive | – | 18.7 µM (active) | – | – | – |
| CCC(c1ccc(O)cc1)C(CC)c1ccc(O)cc1 (stereo unspecified) | inactive | – | – | inactive | – | 3.72 µM (active) | inactive | inactive | – | – | – | – | 4.69 µM (active) | – | inactive | inactive | – | 8.33 µM (active) | – | – |
| C#C[C@]1(O)CC[C@H]2[C@H]3CCc4cc(OC)ccc4[C@H]3CC[C@@]21C | 16.6 µM (active) | – | 18.7 µM (active) | – | – | 2.64 µM (active) | – | inactive | – | inactive | – | 18.7 µM (active) | 20.9 µM (active) | – | inactive | inactive | – | inactive | – | – |
| COc1cc2nc(-c3cc(F)ccc3O)nc(N[C@@H]3CNC[C@@H]3C(C)(C)O)c2cc1OC | – | 4.18 µM (active) | 20.9 µM (active) | 8.33 µM (active) | – | 18.7 µM (active) | 7.43 µM (active) | 18.7 µM (active) | 9.35 µM (active) | 20.9 µM (active) | 5.9 µM (active) | – | 18.7 µM (active) | 9.35 µM (active) | 1.87 µM (active) | 5.9 µM (active) | 16.6 µM (active) | 14.8 µM (active) | 11.8 µM (active) | 0.935 µM (active) |
| CN(C(Cc1ccc(OS(=O)(=O)c2cccc3cnccc23)cc1)C(=O)N1CCN(c2ccccc2)CC1)S(=O)(=O)c1cccc2cnccc12 (stereo unspecified) | – | 11.8 µM (active) | 10.5 µM (active) | 5.26 µM (active) | 2.64 µM (active) | 14.8 µM (active) | – | 7.43 µM (active) | 16.6 µM (active) | 10.5 µM (active) | – | – | 5.26 µM (active) | – | – | – | – | 8.33 µM (active) | 5.9 µM (active) | – |
| CC(C)C[C@H](NC(=O)c1cc2ccccc2s1)C(=O)N1CCN(C(=O)[C@H](CO)NS(=O)(=O)c2ccc(Cl)cc2Cl)CC1 | – | 26.4 µM (active) | 18.7 µM (active) | – | – | – | 26.4 µM (active) | – | 18.7 µM (active) | 23.5 µM (active) | – | – | 23.5 µM (active) | 26.4 µM (active) | – | – | – | 20.9 µM (active) | 18.7 µM (active) | – |
| CNC(=O)[C@H](Cc1ccccc1)NC(=O)[C@H](CC(C)C)[C@H](CSc1cccs1)C(=O)NO | – | 16.6 µM (active) | – | – | inactive | inactive | 9.35 µM (active) | – | – | 6.62 µM (active) | – | – | – | – | – | – | – | 20.9 µM (active) | 18.7 µM (active) | – |
